Among all 290,000 compounds or so, about 150 (0.052%) were called active.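 How the source made its calls: active means inhibition of at least 50% with at least 30 cells and total cytoplasm GFP at most 10,000,000; inconclusive means under 30 cells or total GFP of 10,000,000 plus; inactive means the rest.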 The full list was thinned out, with actives kept by preference. Measured potencies and affinities stand elsewhere.
Biological target: G-protein coupled receptor 35 (Homo sapiens) (UniProt Q9HC97)
Assay: inhibition of zaprinast-stimulated GPR35 beta-arrestin translocation – imaging, U2OS, beta-arrestin-GFP, zaprinast agonist, primary screen (AID 2058)
Conditions: zaprinast antagonism, at 10 µM, active compounds read high

Chain of G-protein coupled receptor 35 (Homo sapiens) (Q9HC97 whole entry, looked up): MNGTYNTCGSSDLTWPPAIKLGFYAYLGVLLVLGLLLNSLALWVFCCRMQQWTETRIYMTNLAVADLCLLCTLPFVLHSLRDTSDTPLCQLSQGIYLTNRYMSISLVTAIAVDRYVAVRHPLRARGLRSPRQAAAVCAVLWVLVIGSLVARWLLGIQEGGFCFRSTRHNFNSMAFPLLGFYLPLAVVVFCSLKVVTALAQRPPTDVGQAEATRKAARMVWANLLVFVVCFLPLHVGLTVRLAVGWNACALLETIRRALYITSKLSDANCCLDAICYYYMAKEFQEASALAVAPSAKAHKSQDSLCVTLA

| SMILES | inhibition |
| --- | --- |
| COc1cccc(CN2CCCCC2c2cccnc2)c1 (stereo not given) | 11.2% (inactive) |
| Cc1nccc2c1[nH]c1ccccc12 | 2.3% (inactive) |
| Clc1ccc(NC2=NCCCS2)cc1Cl | -7.1% (inactive) |
| COc1ccc(NC(=O)c2cn(CCC#N)nc2-c2cccc(Br)c2)cc1 | -0.5% (inactive) |
| COc1cccc(C2CC3C(=O)C=CC2N3Cc2ccccc2)c1 (stereo not given) | 58.2% (active) |
| CN1/C(=C\C=C2C(=O)NC(=O)NC2=O)C(C)(C)c2ccccc21 | 1.5% (inactive) |
| Cc1c2ccncc2c(C)c2c1[nH]c1ccccc12 | 57.9% (active) |
| CCCCNC(=O)NC(C(N)=O)P(=O)(OCC)OCC (stereo not given) | -6.8% (inactive) |
| c1ccc2c(c1)[nH]c1cnccc12 | -1.7% (inactive) |
| Cc1ccc(C(=O)Nc2ccc(-n3ccnc3P(=O)(O)c3ccccc3)cc2)cc1 | -2.7% (inactive) |
| CCCNS(=O)(=O)c1ccc(OCC(=O)N2CCN(C)CC2)cc1 | 3.2% (inactive) |
| COc1cccc(-c2nn(Cc3ccccc3)cc2C(=O)O)c1 | 21.1% (inactive) |
| CCOc1ccc(Cl)cc1CNCCc1ccc(F)cc1 | -1.9% (inactive) |
| CN1/C(=C\C=Nc2ccccc2)C(C)(C)c2ccccc21 | -7.9% (inactive) |
| CN1/C(=C\C=C\C2=[N+](C)c3ccc4ccccc4c3C2(C)C)C(C)(C)c2ccccc21 | 111% (active) |

Source: PubChem BioAssay AID2058 (Sanford-Burnham Center for Chemical Genomics, 2009)
